# Laboratory results taken from PubChem BioAssay.
# Where “and” joins values, the source holds several entries; their conditions need not be identical. Identical values can stand only once. Some compounds were tested as several samples or in several runs, with calls that do not always agree. Some of the results follow. Inconclusive results are not listed. Calls of active or inactive are those of the source.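 How the source made its calls, unless noted: active means inhibition at or above 50% relative to wild type and mutant plate controls; inactive means inhibition below 50%.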
# Experiments:
# [1] = inhibitors of TNFa-induced NFkB p65 translocation, primary screen, imaging, HUVEC, MLSMR starter and 10KST1 sets (AID 438;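 active means inhibition above 20% together with a positive visual image hit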;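 further: compound added about 3h40 before a 20 min TNFalpha stimulation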;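 on inhibition: signal is the nuclear over cytoplasmic p65 intensity ratio per well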); details: HUVEC TNFa-induced p65 nuclear translocation; cell count: measured here: nuclei count (cytotoxicity indicator), at 2.08 µM unless noted; inhibition: at 2 µM, stronger effect = higher value unless noted
# [2] = inhibitors of mutant huntingtin aggregation, primary screen, imaging, exon1htt(103Q)mCFP cells, high-content imaging (AID 483;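 active means visual image review flags a hit and inhibition of aggregation exceeds 20%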;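 further: compound exposure lasted 3 days before fixation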;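 on nuclei count: percent of the per-plate median nuclei count of sample wells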); details: exon1htt(103Q)mCFP cell line, aggregate imaging, at 2 µM; inhibition of aggregation: stronger effect = higher value; nuclei count: measured here: cell count, toxicity
# [3] = inhibitors of E-selectin induction by TNFa, primary screen, imaging, HUVEC, immunofluorescence, MLSMR starter and 10KST1 sets (AID 487;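 active means visually confirmed hit in the image check and inhibition above 20%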;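 on inhibition: signal is fraction of cell area covered by stained E-selectin grains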;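 on nuclei count: 100% = median nuclei count of all wells on the same plate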); details: HUVEC TNFalpha-induced E-selectin immunofluorescence imaging, at 2 µM; inhibition: stronger effect = higher value; nuclei count: measured here: cell number, toxicity
# [4] = DUSP6 inhibitors restoring Erk phosphorylation by chemical complementation, primary imaging in DUSP6-transfected HeLa (AID 609;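 active means compounds giving at least 50% inhibition in the cell-based MKP-3 phosphatase rescue imaging test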;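 on inhibition: phospho-Erk level distribution per well compared with pooled transfected vehicle control wells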); details: HeLa MKP-3 transfected, phospho-Erk imaging KS statistic, at 10 µM
# [5] = target: Dual specificity protein phosphatase 6 (Homo sapiens) (UniProt Q16828); assay: as above; details: HeLa MKP-3 transfected, phospho-Erk imaging KS statistic, at 10 µM, stronger effect = higher value
# Sequence of Dual specificity protein phosphatase 6 (Homo sapiens) (Q16828 whole entry, looked up): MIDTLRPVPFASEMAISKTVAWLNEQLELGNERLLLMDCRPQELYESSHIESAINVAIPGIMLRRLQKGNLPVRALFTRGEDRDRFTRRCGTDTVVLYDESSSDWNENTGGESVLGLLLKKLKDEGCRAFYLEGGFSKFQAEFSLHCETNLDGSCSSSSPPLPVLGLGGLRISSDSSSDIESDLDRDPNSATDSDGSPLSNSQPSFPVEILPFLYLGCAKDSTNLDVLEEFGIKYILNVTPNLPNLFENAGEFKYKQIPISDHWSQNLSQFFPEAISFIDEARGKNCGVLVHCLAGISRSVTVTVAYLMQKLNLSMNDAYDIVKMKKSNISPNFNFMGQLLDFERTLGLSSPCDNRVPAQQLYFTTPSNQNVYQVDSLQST
# [6] = target: Voltage-gated potassium channel subunit beta-2 (Rattus norvegicus) (UniProt P62483); assay: KvBeta enzyme negative modulators, primary screen, biochemical, NADPH fluorescence (AID 622;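 active means fluorescence slope higher than the sample average by over 3 SD, cut at about -0.22 in these data, passing the limit was not always enough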;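 further: slope of raw intensity against log time taken from 70 to 1610 s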); details: recombinant KvBeta, 4-cyanobenzaldehyde reduction, at 10 µM, stronger effect = higher value
# Sequence of Voltage-gated potassium channel subunit beta-2 (Rattus norvegicus) (P62483 whole entry, looked up): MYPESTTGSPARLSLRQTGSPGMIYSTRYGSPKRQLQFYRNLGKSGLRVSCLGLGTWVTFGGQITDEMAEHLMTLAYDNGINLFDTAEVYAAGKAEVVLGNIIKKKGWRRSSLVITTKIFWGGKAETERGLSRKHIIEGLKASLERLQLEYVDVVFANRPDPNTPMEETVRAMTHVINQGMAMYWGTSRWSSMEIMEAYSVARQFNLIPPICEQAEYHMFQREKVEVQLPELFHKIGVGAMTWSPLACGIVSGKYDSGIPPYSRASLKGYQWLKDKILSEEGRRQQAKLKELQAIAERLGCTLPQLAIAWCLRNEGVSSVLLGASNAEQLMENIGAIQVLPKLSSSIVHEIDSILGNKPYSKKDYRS
# [7] = target: Voltage-gated potassium channel subunit beta-2 (Rattus norvegicus) (UniProt P62483); assay: KvBeta positive modulators, primary screen, biochemical, NADPH fluorescence (AID 623;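 active means NADPH fluorescence slope more negative than the mean of all samples by about 3 SD, 99.7% confidence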;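 further: fluorescence intensity change per second fitted from 20 to 320 s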); details: Recombinant KvBeta, NADPH fluorescence decrease slope, 10 min; at 10 µM; stronger effect = lower value
# [8] = target: Alpha-2C adrenergic receptor (Homo sapiens) (UniProt P18825); assay: modulators of alpha2C/GIRK thallium flux, primary screen, cell-based, HEK293 alpha2C/GIRK1/2 (AID 624;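 active means fluorescence slope after compound addition differing from the mean of all screened samples at 99.7% confidence, in either direction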;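 further: slope of fluorescence ratio to pre-addition baseline per second over 15 to 24 s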); details: thallium flux BTC fluorescence, at 10 µM, actives lie on both sides
# Sequence of Alpha-2C adrenergic receptor (Homo sapiens) (P18825 whole entry, looked up): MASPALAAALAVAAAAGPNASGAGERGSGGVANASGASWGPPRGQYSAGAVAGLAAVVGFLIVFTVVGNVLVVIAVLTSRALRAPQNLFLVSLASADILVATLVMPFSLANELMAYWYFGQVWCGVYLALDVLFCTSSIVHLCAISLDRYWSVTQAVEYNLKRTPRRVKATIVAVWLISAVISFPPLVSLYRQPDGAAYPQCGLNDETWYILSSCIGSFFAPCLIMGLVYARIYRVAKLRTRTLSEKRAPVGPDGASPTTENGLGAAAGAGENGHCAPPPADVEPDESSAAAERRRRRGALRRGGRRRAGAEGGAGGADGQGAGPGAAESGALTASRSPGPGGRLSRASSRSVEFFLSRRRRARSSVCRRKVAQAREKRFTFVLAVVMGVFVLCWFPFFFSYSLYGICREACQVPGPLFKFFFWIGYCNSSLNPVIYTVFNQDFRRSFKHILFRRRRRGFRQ
# [9] = inhibitors of Chlamydomonas gravitaxis, primary screen, whole organism, Chlamydomonas reinhardtii, WT vs cilia-less mutant, absorbance, 96-well (AID 463189); details: OD600 absorbance, 2 days, at 10 µM, stronger effect = higher value;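 further: 0% = wild type cc124 cells in DMSO and 100% = ciliumless bld1 mutant cells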
# [10] = inhibitors of Sendai virus-induced IRF3 signaling, primary screen, TLR/RLR signaling modifier project, cell-based, Sendai virus stimulus, luciferase, 10K MLSCN set (AID 602276;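 active means inhibition at or above 50% at 10 µM; inactive means inhibition below 50%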;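 further: firefly luciferase from ISG56 promoter only with Renilla not read in this screen; 0% = Sendai virus plus DMSO and 100% = medium plus DMSO without virus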); details: HEK293 RL24 IRF3 luciferase reporter, at 10 µM, stronger effect = higher value
# [11] = inhibitors of poly I:C-induced TLR3 signaling, primary screen, cell-based, poly I:C stimulus, luciferase, 10K MLSCN set (AID 602277;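 active means inhibition of the reporter signal at or above 50%; inactive means inhibition below 50%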); details: HEK293-TLR3 RL24 IRF3 luciferase reporter, at 10 µM, stronger effect = higher value
# [12] = inhibitors of larval lipid processing in zebrafish, primary screen, whole organism, PED6 fluorescence, gall bladder and intestine (AID 686;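 active means a full or partial loss of lipid-probe fluorescence in the fish gall bladder, intestine or both, judged by eye; inactive means no fluorescence loss, or compound toxic to the fish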;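 further: larvae 5 to 7 days old with five fish per well; signal comes from phospholipase A2 cleavage of quenched PED6 carried via bile; overnight exposure to compound and PED6 before scoring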); details: Zebrafish larvae PED6 lipid processing, fluorescence scoring
# [13] = target: Muscarinic acetylcholine receptor M4 (Homo sapiens) (UniProt P08173); assay: compounds altering M4/GIRK thallium flux, either direction, primary screen, M4 allosteric agonist project, cell-based, HEK293 M4/GIRK, BTC-AM (AID 625;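 active means fluorescence slope after compound addition differing from the mean of all tested samples at 99.7% confidence, mostly higher but some lower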;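 further: thallium influx through GIRK channels coupled to M4 in HEK293 cells with BTC-AM dye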); details: at 10 µM, actives lie on both sides
# Sequence of Muscarinic acetylcholine receptor M4 (Homo sapiens) (P08173 whole entry, looked up): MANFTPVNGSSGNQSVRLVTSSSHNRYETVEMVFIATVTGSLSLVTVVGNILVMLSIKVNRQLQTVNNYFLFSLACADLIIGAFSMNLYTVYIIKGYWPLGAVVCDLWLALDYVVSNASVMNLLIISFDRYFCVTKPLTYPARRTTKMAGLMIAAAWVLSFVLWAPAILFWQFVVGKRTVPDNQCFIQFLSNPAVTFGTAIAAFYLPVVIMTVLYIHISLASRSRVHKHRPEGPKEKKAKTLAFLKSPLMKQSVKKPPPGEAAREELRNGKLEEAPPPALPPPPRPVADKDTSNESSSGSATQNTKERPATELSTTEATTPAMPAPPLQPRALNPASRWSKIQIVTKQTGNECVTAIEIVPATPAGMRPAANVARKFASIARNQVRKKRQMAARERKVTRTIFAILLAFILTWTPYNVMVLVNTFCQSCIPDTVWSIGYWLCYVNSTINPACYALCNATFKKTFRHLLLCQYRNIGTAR
# [14] = target: Solute carrier family 12 member 5 (Homo sapiens) (UniProt Q9H2X9); assay: KCC2 modulators in sodium-free buffer, confirmation, cell-based, HEK293 KCC2, thallium flux, secondary assay (AID 1713;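 active means thallium flux slope above the same plate's solvent-only control mean plus 3 SD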); details: FluoZin2 fluorescence, at 10 µM, stronger effect = higher value
# Sequence of Solute carrier family 12 member 5 (Homo sapiens) (Q9H2X9 whole entry, looked up): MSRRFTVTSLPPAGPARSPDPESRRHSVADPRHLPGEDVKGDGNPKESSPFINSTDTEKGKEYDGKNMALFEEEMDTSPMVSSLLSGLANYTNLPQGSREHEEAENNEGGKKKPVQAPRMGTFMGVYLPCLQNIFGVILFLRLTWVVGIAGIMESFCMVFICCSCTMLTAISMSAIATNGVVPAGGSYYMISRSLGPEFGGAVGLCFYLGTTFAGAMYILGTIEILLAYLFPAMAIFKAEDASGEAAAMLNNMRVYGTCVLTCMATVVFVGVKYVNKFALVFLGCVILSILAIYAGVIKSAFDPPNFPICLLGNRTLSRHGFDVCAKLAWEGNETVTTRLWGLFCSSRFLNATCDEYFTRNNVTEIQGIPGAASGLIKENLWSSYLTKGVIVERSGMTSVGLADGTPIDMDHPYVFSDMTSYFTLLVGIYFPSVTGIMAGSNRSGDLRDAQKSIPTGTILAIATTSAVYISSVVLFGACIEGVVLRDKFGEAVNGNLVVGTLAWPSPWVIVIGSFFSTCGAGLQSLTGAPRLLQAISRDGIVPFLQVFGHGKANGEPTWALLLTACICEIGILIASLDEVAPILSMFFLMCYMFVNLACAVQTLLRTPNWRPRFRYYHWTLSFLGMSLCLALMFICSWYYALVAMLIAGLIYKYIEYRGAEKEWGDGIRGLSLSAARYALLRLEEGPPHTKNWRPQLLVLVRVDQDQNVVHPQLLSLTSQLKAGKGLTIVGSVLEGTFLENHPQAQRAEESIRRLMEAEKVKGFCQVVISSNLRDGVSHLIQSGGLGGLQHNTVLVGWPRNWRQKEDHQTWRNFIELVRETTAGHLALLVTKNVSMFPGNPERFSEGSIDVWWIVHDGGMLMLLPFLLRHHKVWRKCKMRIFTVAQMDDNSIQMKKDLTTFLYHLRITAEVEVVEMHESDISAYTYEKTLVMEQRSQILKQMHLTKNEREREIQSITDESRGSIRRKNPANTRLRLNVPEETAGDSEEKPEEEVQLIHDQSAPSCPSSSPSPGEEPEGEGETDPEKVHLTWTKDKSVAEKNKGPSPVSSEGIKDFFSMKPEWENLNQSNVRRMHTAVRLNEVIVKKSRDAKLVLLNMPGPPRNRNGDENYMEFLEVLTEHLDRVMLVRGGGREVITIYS
# [15] = target: Solute carrier family 12 member 5 (Homo sapiens) (UniProt Q9H2X9); assay: KCC2 modulators without ouabain present, confirmation, cell-based, HEK293 KCC2, thallium flux, FluoZin2, secondary assay 2 (AID 1715;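 active means thallium flux slope more than 3 SD above or below the plate's solvent-only control mean, mostly below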;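 further: raw slope with 0.1% DMSO as baseline and bumetanide as block control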); details: HEK293-KCC2, thallium flux FluoZin2 fluorescence; at 10 µM; actives lie on both sides
# [16] = thallium flux modulation in parental HEK cells, confirmation, counter-screen for KCC2 modulator project, cell-based, counterscreen 1 (AID 1716;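 active means thallium flux rate significantly above the same plate's solvent-only control wells, beyond their mean plus 3 SD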); details: HEK293 parental cells, thallium flux FluoZin2, ouabain; at 10 µM; baseline-ratio fluorescence slope, 10–20 s after thallium
# [17] = target: Solute carrier family 12 member 5 (Homo sapiens) (UniProt Q9H2X9); assay: KCC2 inhibitors and activators, ouabain retest, confirmation, HEK-KCC2 cells (AID 1717;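 active means thallium flux slope beyond 3 SD from same-plate DMSO control mean in most replicates, usually higher, sometimes lower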;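 further: slope of initial-normalized fluorescence between seconds 10 and 20 after thallium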); details: HEK293-KCC2, thallium flux FluoZin2 fluorescence, at 10 µM, bidirectional: low = inhibitor, high = activator
# [18] = measured here: cell density z-score
# [19] = measured here: nuclear c-Myc green intensity z-score
# [20] = measured here: nuclear pErk red intensity z-score, stronger effect = higher value
smiles,measurement,setting,value
Cc1ccc2c(c1)[C@@H]1CN(C)CC[C@@H]1N2C(=O)Nc1cccc(C(F)(F)F)c1,cell count,[1],378
same,inhibition,[1],-9.8% (inactive)
same,inhibition of aggregation,[2],-11.2% (inactive)
same,nuclei count,[2],94.1%
same,inhibition,[3],-93.8% (inactive)
same,nuclei count,[3],95.7%
same,z-score,[4]; [18],1.48
same,z-score,[4]; [19],0.568
same,z-score,[4]; [20],0.647
same,inhibition,[5],-4.78% (inactive)
same,fluorescence slope,[6],-0.508 (inactive)
same,NADPH fluorescence slope,[7],-0.000528 (active)
same,slope,[8],0.0079 (inactive)
same,inhibition,[9],4.34% (inactive)
same,inhibition,[10],20.1% (inactive)
same,inhibition,[11],23.5% (inactive)
Cc1c2ccncc2c(C)c2c1[nH]c1ccccc12,cell count,[1],493
same,inhibition,[1],-11.8% (inactive)
same,inhibition of aggregation,[2],-178% (inactive)
same,nuclei count,[2],27.6%
same,inhibition,[3],-23% (inactive)
same,nuclei count,[3],100%
same,z-score,[4]; [18],-0.124
same,z-score,[4]; [19],0.964
same,z-score,[4]; [20],-1.2
same,inhibition,[5],38.9% (inactive)
same,fluorescence slope,[6],-0.464 (inactive)
same,NADPH fluorescence slope,[7],-5.8e-09 (inactive)
same,slope,[8],0.0129 (active)
same,inhibition,[9],11% (inactive) and 108% (active)
same,inhibition,[10],12.8% (inactive)
same,inhibition,[11],91.8% (active)
NCC(CC(=O)O)c1ccc(Cl)cc1 (configuration not stated),cell count,[1],601
same,inhibition,[1],-13.8% (inactive)
same,inhibition of aggregation,[2],-0.4% (inactive)
same,nuclei count,[2],95.6%
same,inhibition,[3],-102% (inactive)
same,nuclei count,[3],112%
same,z-score,[4]; [18],-0.759
same,z-score,[4]; [19],1.88
same,z-score,[4]; [20],0.491
same,inhibition,[5],9.37% (inactive)
same,fluorescence slope,[6],-0.448 (inactive)
same,NADPH fluorescence slope,[7],-4.9e-05 (inactive)
same,slope,[8],0.00441 (inactive)
same,outcome,[12],inactive
same,inhibition,[9],-1.51% (inactive) and 3.49% (inactive)
same,inhibition,[10],13.4% (inactive)
same,inhibition,[11],26.4% (inactive)
CC(C)[C@H]1C(=O)N2CCC[C@H]2[C@]2(O)O[C@](NC(=O)[C@@H]3C=C4c5cccc6[nH]cc(c56)C[C@H]4N(C)C3)(C(C)C)C(=O)N12,cell count,[1],501
same,inhibition,[1],1.6% (inactive)
same,inhibition of aggregation,[2],-14% (inactive)
same,nuclei count,[2],110%
same,inhibition,[3],-84.6% (inactive)
same,nuclei count,[3],122%
same,z-score,[4]; [18],-1.33
same,z-score,[4]; [19],-1
same,z-score,[4]; [20],0.393
same,inhibition,[5],3.59% (inactive)
same,fluorescence slope,[6],-0.451 (inactive)
same,NADPH fluorescence slope,[7],-1.8e-05 (inactive)
same,slope,[8],0.0044 (inactive)
same,inhibition,[9],13.5% (inactive)
same,inhibition,[10],10.2% (inactive)
same,inhibition,[11],18.2% (inactive)
CCCC(=O)OCC[N+](C)(C)C,cell count,[1],626
same,inhibition,[1],-8.2% (inactive)
same,inhibition of aggregation,[2],-16.7% (inactive)
same,nuclei count,[2],111%
same,inhibition,[3],-31.1% (inactive)
same,nuclei count,[3],135%
same,z-score,[4]; [18],0.404
same,z-score,[4]; [19],-0.787
same,z-score,[4]; [20],0.37
same,inhibition,[5],13.3% (inactive)
same,fluorescence slope,[6],-0.481 (inactive)
same,NADPH fluorescence slope,[7],5e-06 (inactive)
same,slope,[8],0.00561 (inactive)
same,outcome,[12],inactive
same,inhibition,[9],18.3% (inactive)
same,inhibition,[10],21.4% (inactive)
same,inhibition,[11],35% (inactive)
CNCCc1c[nH]c2ccccc12,cell count,[1],615
same,inhibition,[1],-10.3% (inactive)
same,inhibition of aggregation,[2],3.8% (inactive)
same,nuclei count,[2],103%
same,inhibition,[3],-70.6% (inactive)
same,nuclei count,[3],127%
same,z-score,[4]; [18],-0.539
same,z-score,[4]; [19],-0.571
same,z-score,[4]; [20],-0.457
same,inhibition,[5],-6.41% (inactive)
same,fluorescence slope,[6],-0.506 (inactive)
same,NADPH fluorescence slope,[7],2.2e-05 (inactive)
same,slope,[8],0.00539 (inactive)
same,outcome,[12],inactive
same,inhibition,[9],1.04% (inactive)
same,inhibition,[10],25.5% (inactive)
same,inhibition,[11],49.1% (inactive)
O=C1NC(=O)C(C/C=C/c2ccccc2)C(=O)N1,cell count,[1],678
same,inhibition,[1],-2.2% (inactive)
same,inhibition,[3],29.3% (inactive)
same,nuclei count,[3],154%
same,z-score,[4]; [18],0.051
same,z-score,[4]; [19],0.145
same,z-score,[4]; [20],0.14
same,inhibition,[5],16.5% (inactive)
same,fluorescence slope,[6],-0.473 (inactive)
same,NADPH fluorescence slope,[7],-4.7e-05 (inactive)
same,fluorescence slope,[13],0.00573 (inactive)
same,outcome,[12],inactive
same,normalised thallium flux (F/F0 slope),[14],0.00969 (inactive)
same,normalized thallium flux,[15],0.0324 (inactive)
same,thallium flux rate (normalised fluorescence),[16],0.0082 (inactive)
same,"raw Tl+ flux slope (below DMSO = inhibition, above = activation)",[17],0.0194 (inactive)
same,inhibition,[9],-5.46% (inactive)
c1ccc(Cn2ccnc2)cc1,cell count,[1],630
same,inhibition,[1],3.1% (inactive)
same,inhibition of aggregation,[2],16.2% (inactive)
same,nuclei count,[2],94.6%
same,inhibition,[3],-120% (inactive)
same,nuclei count,[3],130%
same,z-score,[4]; [18],1.25
same,z-score,[4]; [19],-0.35
same,z-score,[4]; [20],1.06
same,inhibition,[5],8% (inactive)
same,fluorescence slope,[6],-0.486 (inactive)
same,NADPH fluorescence slope,[7],3.7e-06 (inactive)
same,slope,[8],0.00411 (inactive)
same,outcome,[12],inactive
same,inhibition,[9],-7.16% (inactive)
same,inhibition,[10],20.5% (inactive)
same,inhibition,[11],27.2% (inactive)
CNCC(O)c1ccc(O)cc1 (configuration not stated),cell count,[1],624
same,inhibition,[1],3.3% (inactive)
same,inhibition of aggregation,[2],4.2% (inactive)
same,nuclei count,[2],102%
same,inhibition,[3],-43.9% (inactive)
same,nuclei count,[3],118%
same,z-score,[4]; [18],-0.968
same,z-score,[4]; [19],-0.213
same,z-score,[4]; [20],1.33
same,inhibition,[5],-0.828% (inactive)
same,fluorescence slope,[6],-0.493 (inactive)
same,NADPH fluorescence slope,[7],1.3e-05 (inactive)
same,slope,[8],0.00558 (inactive)
same,outcome,[12],inactive
same,inhibition,[9],-0.226% (inactive) and -8.32% (inactive)
same,inhibition,[10],14.9% (inactive)
same,inhibition,[11],28.2% (inactive)
CC[C@@H](CO)NC(=O)[C@@H]1C=C2c3cccc4c3c(cn4C)C[C@H]2N(C)C1,cell count,[1],540
same,inhibition,[1],-4.2% (inactive)
same,inhibition of aggregation,[2],-7.9% (inactive)
same,nuclei count,[2],89.4%
same,inhibition,[3],-32.5% (inactive)
same,nuclei count,[3],113%
same,z-score,[4]; [18],0.785
same,z-score,[4]; [19],-0.624
same,z-score,[4]; [20],-1.05
same,inhibition,[5],5.79% (inactive)
same,fluorescence slope,[6],-0.107 (active)
same,NADPH fluorescence slope,[7],-2e-06 (inactive)
same,slope,[8],0.0047 (inactive)
same,outcome,[12],inactive
same,inhibition,[9],5.16% (inactive) and -19.2% (inactive)
same,inhibition,[10],18% (inactive)
same,inhibition,[11],38% (inactive)
